# Tests used:
# Alpha-enolase = Alpha-enolase (UniProt P06733); experiment: cross-linking mass spectrometry
# [1] = target: Heat shock cognate 71 kDa protein (UniProt P11142); experiment: cross-linking mass spectrometry
# [2] = target: Voltage-gated monoatomic cation channel TMEM109 (UniProt Q9BVC6); experiment: cross-link between two proteins; cross-linking mass spectrometry
# Actin, cytoplasmic 1 = Actin, cytoplasmic 1 (UniProt P60709); experiment: cross-linking mass spectrometry
# Histone H2B type 1-N = Histone H2B type 1-N (UniProt Q99877); experiment: cross-linking mass spectrometry
# [3] = target: Protein disulfide-isomerase A6 (UniProt Q15084); experiment: cross-link between two proteins; cross-linking mass spectrometry
# [4] = target: Heterogeneous nuclear ribonucleoprotein U (UniProt Q00839); experiment: cross-linking mass spectrometry
# CD44 antigen = CD44 antigen (UniProt P16070); experiment: cross-link between two proteins; affinity purification or IP with mass spectrometry; cross-linking mass spectrometry
# Sequence of Alpha-enolase (P06733 whole entry): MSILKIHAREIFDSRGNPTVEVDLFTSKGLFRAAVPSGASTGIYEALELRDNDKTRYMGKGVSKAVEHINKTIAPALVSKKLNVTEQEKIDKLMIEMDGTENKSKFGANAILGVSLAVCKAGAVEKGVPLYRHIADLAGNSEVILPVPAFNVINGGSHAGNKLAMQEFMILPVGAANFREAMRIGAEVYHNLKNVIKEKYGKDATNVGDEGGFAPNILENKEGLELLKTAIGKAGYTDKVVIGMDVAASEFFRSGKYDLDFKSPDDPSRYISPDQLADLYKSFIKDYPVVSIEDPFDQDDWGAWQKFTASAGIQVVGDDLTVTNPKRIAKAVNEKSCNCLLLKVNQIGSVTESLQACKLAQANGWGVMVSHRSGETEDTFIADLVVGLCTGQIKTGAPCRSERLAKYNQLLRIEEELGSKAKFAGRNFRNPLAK
# Sequence of Protein disulfide-isomerase A6 (Q15084 whole entry): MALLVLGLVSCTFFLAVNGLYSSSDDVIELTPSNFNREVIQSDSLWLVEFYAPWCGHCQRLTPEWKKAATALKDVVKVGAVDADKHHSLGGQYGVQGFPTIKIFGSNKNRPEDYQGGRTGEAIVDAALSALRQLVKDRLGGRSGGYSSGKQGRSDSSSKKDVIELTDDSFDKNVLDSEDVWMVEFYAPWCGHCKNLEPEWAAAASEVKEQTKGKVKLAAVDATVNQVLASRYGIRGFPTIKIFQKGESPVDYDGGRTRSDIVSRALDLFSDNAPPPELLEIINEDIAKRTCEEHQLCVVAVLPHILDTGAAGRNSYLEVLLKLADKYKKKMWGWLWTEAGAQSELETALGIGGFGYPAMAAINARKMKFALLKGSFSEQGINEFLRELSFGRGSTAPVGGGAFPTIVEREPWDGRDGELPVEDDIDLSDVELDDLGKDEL
# Sequence of Protein disulfide-isomerase, P07237 (P07237 whole entry): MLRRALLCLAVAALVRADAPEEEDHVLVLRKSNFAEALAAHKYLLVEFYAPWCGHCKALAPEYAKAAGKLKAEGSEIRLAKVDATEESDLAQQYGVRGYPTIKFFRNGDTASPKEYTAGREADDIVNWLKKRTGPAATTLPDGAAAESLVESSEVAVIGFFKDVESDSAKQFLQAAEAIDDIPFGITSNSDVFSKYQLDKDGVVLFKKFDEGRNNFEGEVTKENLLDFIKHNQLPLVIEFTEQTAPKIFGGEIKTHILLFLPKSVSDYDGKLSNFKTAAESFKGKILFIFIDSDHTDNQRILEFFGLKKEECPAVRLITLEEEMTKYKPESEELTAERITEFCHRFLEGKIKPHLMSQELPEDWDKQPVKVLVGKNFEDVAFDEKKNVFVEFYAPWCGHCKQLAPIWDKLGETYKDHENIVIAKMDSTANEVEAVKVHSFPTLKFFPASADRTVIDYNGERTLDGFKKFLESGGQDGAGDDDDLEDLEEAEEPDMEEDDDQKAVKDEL
# Sequence of Voltage-gated monoatomic cation channel TMEM109 (Q9BVC6 whole entry): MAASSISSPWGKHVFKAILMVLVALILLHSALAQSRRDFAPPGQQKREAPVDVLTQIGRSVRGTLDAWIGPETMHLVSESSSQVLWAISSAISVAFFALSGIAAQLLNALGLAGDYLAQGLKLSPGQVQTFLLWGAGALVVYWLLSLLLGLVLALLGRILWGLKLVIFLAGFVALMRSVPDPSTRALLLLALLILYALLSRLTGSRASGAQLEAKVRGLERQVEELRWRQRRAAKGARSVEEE
# Sequence of Glyceraldehyde-3-phosphate dehydrogenase, P04406 (P04406 whole entry): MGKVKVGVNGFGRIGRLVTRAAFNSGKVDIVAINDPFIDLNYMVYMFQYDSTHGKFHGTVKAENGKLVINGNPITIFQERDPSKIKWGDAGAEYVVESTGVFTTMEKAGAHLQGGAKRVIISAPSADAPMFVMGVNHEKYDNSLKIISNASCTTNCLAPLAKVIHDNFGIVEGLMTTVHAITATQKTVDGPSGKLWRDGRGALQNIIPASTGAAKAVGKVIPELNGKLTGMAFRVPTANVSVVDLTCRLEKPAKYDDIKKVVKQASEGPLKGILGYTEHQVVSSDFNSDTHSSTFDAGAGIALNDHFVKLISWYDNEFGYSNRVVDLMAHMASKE
# Sequence of Heterogeneous nuclear ribonucleoprotein U (Q00839 whole entry): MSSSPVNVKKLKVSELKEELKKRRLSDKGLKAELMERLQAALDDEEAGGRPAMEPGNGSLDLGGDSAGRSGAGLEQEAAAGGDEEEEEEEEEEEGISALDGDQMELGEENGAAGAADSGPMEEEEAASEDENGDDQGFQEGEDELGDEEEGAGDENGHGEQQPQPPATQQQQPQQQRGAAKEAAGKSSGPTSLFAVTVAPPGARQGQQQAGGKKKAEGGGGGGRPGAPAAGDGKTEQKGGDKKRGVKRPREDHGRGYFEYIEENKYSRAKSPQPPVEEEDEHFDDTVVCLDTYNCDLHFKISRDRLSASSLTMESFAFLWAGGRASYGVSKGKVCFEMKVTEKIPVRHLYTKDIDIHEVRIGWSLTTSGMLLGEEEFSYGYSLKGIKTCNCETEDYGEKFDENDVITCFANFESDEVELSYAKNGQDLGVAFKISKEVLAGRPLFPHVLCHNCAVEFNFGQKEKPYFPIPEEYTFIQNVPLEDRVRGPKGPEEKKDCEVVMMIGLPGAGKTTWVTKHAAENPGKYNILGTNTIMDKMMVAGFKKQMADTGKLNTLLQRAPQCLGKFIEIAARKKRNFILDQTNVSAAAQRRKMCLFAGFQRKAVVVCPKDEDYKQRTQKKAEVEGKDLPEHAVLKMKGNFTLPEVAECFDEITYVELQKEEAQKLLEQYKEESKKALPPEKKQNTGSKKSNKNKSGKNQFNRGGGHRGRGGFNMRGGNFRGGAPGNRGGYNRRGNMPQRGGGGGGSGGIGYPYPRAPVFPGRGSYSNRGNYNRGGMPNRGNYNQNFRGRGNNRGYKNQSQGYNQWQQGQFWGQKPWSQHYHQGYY
substance,measurement,setting,value
"Glyceraldehyde-3-phosphate dehydrogenase, P04406",listed as a hit,Alpha-enolase,yes
"Tubulin beta chain, P07437",listed as a hit,[1],yes
"Transmembrane protein 43, Q9BTV4",listed as a hit,[2],yes
"High mobility group protein B1, P09429",listed as a hit,"Actin, cytoplasmic 1",yes
same,listed as a hit,Histone H2B type 1-N,yes
"Protein disulfide-isomerase, P07237",listed as a hit,[3],yes
"Heterogeneous nuclear ribonucleoprotein A1, P09651",listed as a hit,[4],yes
"Annexin A6, P08133",listed as a hit,CD44 antigen,yes
